Data on 96 compounds can be found in PubChem BioAssay AID430 (Sanford-Burnham Center for Chemical Genomics, 2006).

Among all 63,000 compounds or so, about 1,100 (1.7%) were called active. Many of the other results were omitted from the sample, so actives are more common in it than they were. Results with a measured potency or affinity are listed apart. Values without a mark were called inactive. Rule as the data show it: active = cytotoxicity above about 50%; inactive = the rest.

This test is described as follows: HPDE-C7 pancreatic duct cell viability loss – fluorescence, HTS (AID 430).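 Also: cells exposed to compound for 48 hours before viability readout; 0% = vehicle and 100% = reference cytotoxic drug.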 Particulars: HPDE-C7 pancreatic duct cells viability, at 10 µM, stronger effect = higher value.
With `COC(=O)c1ccc(CSc2nc(N)cc(N)n2)cc1`, the cytotoxicity is -4.4%. As for `CCN1C(=O)c2cccc3c(S(=O)(=O)Nc4nc(C)cs4)ccc1c23`, the figure is 58.9% (active); as for `COc1ccc2c(c1)C=CC1(O2)N(CCO)c2ccccc2C1(C)C` (stereo unspecified), 32.6%. For the compound `O=C(Nc1ccc(Cl)cc1)N1CCN(c2ccc3nnc(-c4ccc(F)cc4)n3n2)CC1`, the cytotoxicity was 69.6% (active). With `NC1=NC(c2ccccc2Cl)n2c(nc3ccccc32)N1` (stereo unspecified), the cytotoxicity was 7%. In the case of `COc1ccc(NS(=O)(=O)c2ccc(Oc3ncccn3)cc2)cc1`, the cytotoxicity was 17.1%.

Consider `COc1ccc(C(=O)c2ccc(OC)c(OC)c2)cc1OC`, for which the cytotoxicity was -8.6%. As for `COc1ccc(C2NC(=O)c3n[nH]c(C)c32)c(OC)c1` (stereo unspecified), the figure is 4.3%. As for `Cc1ccc(N=c2oc3cc(O)ccc3cc2C(N)=O)cc1`, the figure is 3.9%; as for `OCCN(CCO)c1ncnc2c1sc1nc(N3CCOCC3)c3c(c12)CCCC3`, -3.9%; as for `COc1ccc(-c2nnnn2-c2ccccc2OC)cc1`, 46.6%. As for `COc1ccc(-c2[nH]ncc2-c2cnn(-c3ccccc3)c2)c(O)c1`, the figure is -0.4%; as for `Cn1nnc(NC(=O)c2ccc(C(C)(C)C)cc2)n1`, -6.6%. Regarding `COc1cc(C(=O)NCc2nnc(SCC(=O)N3CCC(C)CC3)o2)cc(OC)c1OC`, the cytotoxicity was -2.5%. Regarding `CCC(=O)Nc1c(C#N)c2nc3ccccc3nc2n1C1CCCCC1`, the cytotoxicity was 2%. For `COc1ccc(C(=O)c2ccc(OC)c(N)c2)cc1N`, the cytotoxicity was 78.9% (active). As for `Cc1csc2ncc(C(=O)Nc3ccccc3Cl)c(=O)n12`, the figure is -6.7%; as for `CC(C)(C)c1ccc(C(O)CCCN2CCC(C(O)(c3ccccc3)c3ccccc3)CC2)cc1` (stereo unspecified), 118% (active); as for `CCOC(=O)C1=C(C)NC(SCC(=O)Nc2nc(C)cs2)=C(C#N)C1c1cccs1` (stereo unspecified), 78.9% (active). As for `Cc1ccc2c(c1)NCCO2`, the figure is 5.4%.

Take `O=C(O)c1ccc(Cl)c(S(=O)(=O)NCc2ccco2)c1`: the cytotoxicity was -12.1%.

`COc1cc(C(=O)Nc2ccc(NC(=O)c3ccco3)nc2)cc(OC)c1OC`: the cytotoxicity is -2.5%. As for `O=C(O)c1oc2ccccc2c1-n1cccc1`, the figure is 9.5%. As for `COCCCN(C(=O)Nc1ccccc1)C(C)c1ccncc1` (stereo unspecified), the figure is 4.9%; as for `COc1ccccc1-c1nnc(NC(=O)c2ccc(S(=O)(=O)N(C)Cc3ccccc3)cc2)o1`, 55.9% (active); as for `O=C(CSc1ccc2c(c1)OCCO2)NCCN1C(=O)CSC1=O`, 3.6%.

Take `Oc1ccc(N=Cc2ccc(O)c(O)c2)cc1`: the cytotoxicity was 18%. For `O=C(O)c1cc(S(=O)(=O)N2CCCCCC2)ccc1Cl`, the cytotoxicity is -1.3%. As for `Cc1cc(NC(=O)c2cc3n(n2)C(C(F)(F)F)CC(c2ccc(Cl)c(Cl)c2)N3)no1` (stereo unspecified), the figure is 2.8%; as for `Cc1ccc2cc3c(N)c(C(=O)N4CCOCC4)sc3nc2c1`, -0.1%; as for `Cc1nn(C(C)(C)C)c(OC(=O)C2CCCC2)c1S(=O)(=O)c1ccccc1`, -9.3%. Consider `COC(=O)C(C(=O)OC)C(C(C)C)C(C(=O)OC)C(=O)OC`, for which the cytotoxicity was 5.9%. Consider `CCCCC(=O)Nc1nc(C)c(C(C)=O)s1`, for which the cytotoxicity was -0.6%. Regarding `CCC(C)NC(=O)CCS(=O)(=O)c1ccc2c(c1)n(C)c(=O)c(=O)n2C` (stereo unspecified), the cytotoxicity was -0.5%. For the compound `C[C@]12CC[C@@H]3c4ccc(O)cc4CC[C@H]3[C@@H]1CC[C@@H]2OC(=O)CCC(=O)O`, the cytotoxicity is 4.5%. For the compound `Cc1ccc(S(=O)(=O)Nc2cccc(-c3cn4ccsc4n3)c2)cc1`, the cytotoxicity was 52.4% (active).

Consider `COc1ccc(-c2nnc(Nc3nc4c(OC)cccc4s3)o2)cc1`, for which the cytotoxicity is 85.9% (active).

With `Cc1[nH]c(=O)[nH]c(=O)c1NS(=O)(=O)c1ccc2c(c1)CCCC2`, the cytotoxicity is 10.1%.

Regarding `Cc1oc(C)c2c(=O)ccc3c(c12)OC(N)=C(C#N)C3c1ccccc1` (stereo unspecified), the cytotoxicity is -51.8%.

As for `Cc1ccc(NC(=O)C2CCCN2S(=O)(=O)c2ccc(F)cc2)c(C)c1` (stereo unspecified), the cytotoxicity was -6.1%. `Cc1nnc(SCC(=O)Nc2nc3c(s2)CC(C)CC3)s1` (stereo unspecified): the cytotoxicity is 1%. Turning to `Cc1cccc(-c2nc(CS(=O)CC(=O)NC3CCCC3)c(C)o2)c1` (stereo unspecified), the cytotoxicity was 10.3%. As for `CCCCNc1ncnc2c1cnn2-c1ccccc1`, the figure is 65% (active); as for `Cn1c(N2CCCCC2)nc2c1c(=O)n(Cc1cccc(Br)c1)c(=O)n2C`, -15.8%; as for `CCc1ccccc1-n1cnc2cc(C(=O)O)ccc21`, -20.8%.

For the compound `Nc1c(C(=O)NC2CCCC2)c2nc3ccccc3nc2n1/N=C/c1cccnc1`, the cytotoxicity was 62.6% (active). As for `COC(=O)C1CCN(C(=O)C(C)Oc2ccc(Cl)cc2Cl)CC1` (stereo unspecified), the figure is -16.4%; as for `c1csc(CSc2nc3ccccc3s2)c1`, -16.5%.

Turning to `CCOC(=O)Nc1cccc(Nc2ccccc2)c1`, the cytotoxicity was 4.6%. As to `O=C1CC(c2cccc(Cl)c2)Cc2nc(N3CCN(c4ccccc4)CC3)ncc21` (stereo unspecified), the cytotoxicity is 51.4% (active). With `COc1ccc(C(=O)c2ccc(N3CCOCC3)cc2)c(OC)c1`, the cytotoxicity was 7.3%. For the compound `COc1ccc(OC)c(Nc2nc(-c3ccc(O)c(O)c3)cs2)c1`, the cytotoxicity was 67.2% (active). As for `COCCCNC(=O)c1ccc(N2CCCC2)c(NS(=O)(=O)c2ccc(C)cc2)c1`, the figure is -13.4%; as for `COc1ccc(-n2c(NC(=O)c3ccco3)c(C#N)c3nc4ccccc4nc32)cc1`, 5.6%.

As to `Cc1[nH]c2ccccc2c1C(=O)CN1CCCCC1CCO` (stereo unspecified), the cytotoxicity was -11.2%. Consider `O=C(COc1ccc(-c2nnco2)cc1)N1CCN(S(=O)(=O)c2ccc3ccccc3c2)CC1`, for which the cytotoxicity was -10.1%. Consider `Cc1cc(NC(=O)c2ccc(S(=O)(=O)N(C)C)cc2)no1`, for which the cytotoxicity is -5.2%. `CCOC(=O)c1c(CN2CCCCC2C)oc2ccc(OC)cc12` (stereo unspecified): the cytotoxicity was 3.6%.

For the compound `Cc1ccc(S(=O)(=O)c2c(N)n(/N=C/c3ccco3)c3nc4ccccc4nc23)cc1`, the cytotoxicity was 38.7%. As for `COc1ccccc1OCc1nc(C#N)c(NCc2ccco2)o1`, the figure is 3.4%. As for `CCOCCSC1=C(C#N)C(c2cccs2)C(C(C)=O)=C(C)N1` (stereo unspecified), the figure is 4.5%. As to `COc1ccc(-c2nnc(NC(=O)C(C)C)o2)cc1`, the cytotoxicity is -7.7%. For `Cc1ccc(-n2ncc3c(=O)n(Cc4ccccn4)cnc32)cc1C`, the cytotoxicity was 8.3%. As for `CCCCNC(=O)c1cc2c(=O)n3cccc(C)c3nc2n1C`, the figure is -12.6%; as for `CCc1c(C)nc2cc(-c3ccc(OC)c(OC)c3)nn2c1N1CCCC1`, 8.9%; as for `Clc1ccccc1Cn1nnc2c(Nc3ccccc3)ncnc21`, -6.8%. As for `COc1ccccc1NC(=O)c1ccc(Cl)c(S(=O)(=O)N2CCOCC2)c1`, the figure is -10.1%; as for `CCCCS(=O)(=O)/C=C\C=C/S(=O)(=O)CCCC`, 111% (active); as for `CCOC(=O)C1=C(N2CCCCC2)c2cc3c(n2C1=O)CCCC3`, 10.1%.

Consider `Cc1ccc(-c2csc3nc(C)n(-n4c(C)ccc4C)c(=O)c23)o1`, for which the cytotoxicity was 10.1%. As for `c1coc(CNc2ncnc3sc4c(c23)CCCCC4)c1`, the figure is -10.2%; as for `O=C1c2ccccc2-c2nccnc21`, -15.6%; as for `O=c1c2ccccc2c(/C=N/c2ncn[nH]2)c(O)n1Cc1ccccc1`, 5.2%. As for `COc1ccccc1Cn1c(=O)c2ccccc2n2c(Sc3ncnc4sccc34)nnc12`, the figure is 38.5%; as for `O=C(c1cnn2c1NC(c1ccco1)CC2C(F)(F)F)N1CCN(c2cccc(Cl)c2)CC1` (stereo unspecified), 50.2% (active); as for `COc1ccc2[nH]c(=O)c(CN(C(=O)c3ccccn3)C3CCCCC3)cc2c1`, -30.2%.

For `Cc1ccc(C(=O)C2=C(O)C(=O)N(c3ncccn3)C2c2cccc(Cl)c2)o1` (stereo unspecified), the cytotoxicity is 22.7%. As for `O=C(Nc1nc2c(s1)COc1ccccc1-2)c1cccs1`, the figure is 9.6%; as for `O=S(=O)(c1ccc(Br)s1)N1CCN(c2ccccc2)CC1`, -10.8%; as for `O=C(c1cccs1)N1CCC(c2ccccc2)C1` (stereo unspecified), 5.4%. Regarding `CCOc1ccc(N2CC(C(=O)Nc3ccccc3OC)CC2=O)cc1` (stereo unspecified), the cytotoxicity was -2.5%.

With `CCCOc1c(OC)cccc1C1CC(=O)Nc2cc(OC)c(OC)c(OC)c21` (stereo unspecified), the cytotoxicity was 10.7%.

For the compound `Cc1cc(C)nc(SC2=CS(=O)(=O)c3ccccc32)n1`, the cytotoxicity is 4.3%.

For `CCOC(=O)CNc1ncnc2nc[nH]c12`, the cytotoxicity is -3.5%. Regarding `CS(=O)(=O)Nc1cccc2cccnc12`, the cytotoxicity is 6.6%. As for `CCN(CC)CCCN(Cc1cc2cc3c(cc2[nH]c1=O)OCCO3)C(=O)Nc1ccc(F)cc1`, the figure is 0.9%. As for `COc1ccc(-c2nc(N)ncc2Oc2ccccc2Br)c(O)c1`, the figure is -2.2%. As for `CCSC1=C(C#N)C2(CCCC2)C(C#N)=C(N)N1`, the figure is -1.6%; as for `CCOc1ccc(-c2n[nH]c(C)c2-c2ccccc2OC)c(O)c1`, -12.5%.

As to `Cn1c(=O)c(C(=O)NC2CCCCCCC2)c(O)c2ccccc21`, the cytotoxicity was 9.6%. As for `O=C(CCCSc1nc(-c2ccco2)cc(C(F)(F)F)n1)NCc1cccs1`, the figure is -4.3%; as for `CC(C)c1ccc(O)c(N)c1`, 6.8%. Consider `O=C1CC(N2CCN(c3ccc(F)cc3)CC2)C(=O)N1Cc1cccs1` (stereo unspecified), for which the cytotoxicity is -1.7%. As for `O=C(Nc1c(F)cc(F)cc1Br)c1cc(-c2ccc(O)cc2)on1`, the figure is 54.4% (active). As for `CCOC(=O)C1CCN(C(=O)CSc2n[nH]c(=O)[nH]c2=O)CC1`, the figure is 9.8%; as for `Nn1c(Nc2ccccc2)nc2sc3c(c2c1=O)CCC3`, 57.6% (active).
